From the antibiotic and cytotoxicity screens of Wong et al. (2023)
Out of some 39,000 compounds screened, about 500 (1.3%) were called active. The sample as a whole holds a higher share of actives than the screen did.

The molecules below were run on S. aureus RN4220 (assay: growth inhibition call (relative growth <= 0.2)). Settings: 50 µM.

**Q.** For `CC1=C(C(=O)O)N2C(=O)[C@@H](NC(=O)[C@@H](N)c3ccccc3)[C@H]2SC1`, which growth inhibition call is on record?
**A.** Its growth inhibition call is “inactive”.

**Q.** How did the growth inhibition call turn out when `Cl.O=C(O)c1cn(-c2ccc(F)cc2)c2cc(N3CCNCC3)c(F)cc2c1=O` was run?
**A.** The growth inhibition call was “active”.

**Q.** `C[C@H](CO)N1C[C@H](C)[C@@H](CN(C)Cc2ccccc2)Oc2ccc(NC(=O)Cn3cnnn3)cc2CC1=O` was tested. Which growth inhibition call did it give?
**A.** Its growth inhibition call is “inactive”.

**Q.** Which growth inhibition call does the source give for `C[C@H](CO)N1C[C@H](C)[C@@H](CN(C)C(=O)CN(C)C)Oc2cc(C#Cc3ccccc3)ccc2S1(=O)=O` here?
**A.** The growth inhibition call was “inactive”.

**Q.** Which growth inhibition call does the source give for `C[C@@H]1CN([C@H](C)CO)C(=O)c2c(c3ccccc3n2C)-c2ccccc2CO[C@@H]1CN(C)Cc1ccc(C(=O)O)cc1` here?
**A.** The growth inhibition call was “inactive”.

**Q.** How did the growth inhibition call turn out when `C/C=C/c1ccc2c(c1)O[C@@H](CN(C)C(=O)c1ccc3c(c1)OCO3)[C@@H](C)CN([C@@H](C)CO)S2(=O)=O` was run?
**A.** Its growth inhibition call is “inactive”.

**Q.** For `O=C(N[C@H]1C=C[C@H](CC(=O)N2CCOCC2)O[C@@H]1CO)c1ccc2c(c1)OCO2`, which growth inhibition call is on record?
**A.** The growth inhibition call was “inactive”.

**Q.** Which growth inhibition call does the source give for `C[C@H](CO)N1C[C@H](C)[C@H](CN(C)C(=O)Cc2ccccc2)OCCCC[C@H](C)Oc2ccc(NS(=O)(=O)c3ccc(F)cc3)cc2C1=O` here?
**A.** The growth inhibition call was “inactive”.

**Q.** For `C[C@@H]1CCCCO[C@H](CN(C)C(=O)Cc2ccccc2)[C@@H](C)CN([C@@H](C)CO)C(=O)c2cc(NC(=O)C3CCCCC3)ccc2O1`, which growth inhibition call is on record?
**A.** Its growth inhibition call is “inactive”.

**Q.** With `C[C@@H]1CN([C@H](C)CO)S(=O)(=O)c2ccc(C#Cc3ccc(F)cc3)cc2O[C@@H]1CN(C)C(=O)CN(C)C` as the molecule, how does the growth inhibition call read?
**A.** The growth inhibition call was “inactive”.

**Q.** With `C[C@H](CO)N1C[C@H](C)[C@H](CN(C)Cc2ccc(Oc3ccccc3)cc2)Oc2ccc(NS(=O)(=O)c3ccc(F)cc3)cc2CC1=O` as the molecule, how does the growth inhibition call read?
**A.** Its growth inhibition call is “inactive”.

**Q.** Which growth inhibition call does the source give for `CC(=O)OC[C@H]1O[C@@](COC(C)=O)(O[C@H]2O[C@H](COC(C)=O)[C@@H](OC(C)=O)[C@H](OC(C)=O)[C@H]2OC(C)=O)[C@@H](OC(C)=O)[C@@H]1OC(C)=O` here?
**A.** Its growth inhibition call is “inactive”.

**Q.** Which growth inhibition call does the source give for `CCCNC(=O)N1C[C@H](O)COC[C@@H]2O[C@H](CC(=O)N3CCN(C)CC3)CC[C@H]21` here?
**A.** The growth inhibition call was “inactive”.

**Q.** Which growth inhibition call does the source give for `CS(=O)(=O)N1C[C@H](NC(=O)C2CC2)[C@H]2OCCC[C@H]21` here?
**A.** The growth inhibition call was “inactive”.

**Q.** For `Cc1nn(C)c(COc2ccc(N3CCN(S(=O)(=O)N(C)C)CC3)cc2)c1-c1cccc2c(CCCOc3cccc4ccccc34)c(C(=O)O)n(CCN3CCNCC3)c12`, which growth inhibition call is on record?
**A.** The growth inhibition call was “inactive”.

**Q.** Which growth inhibition call does the source give for `COc1cccc(S(=O)(=O)N(C)C[C@@H]2Oc3ncc(C#CC(C)C)cc3C(=O)N([C@@H](C)CO)C[C@H]2C)c1` here?
**A.** Its growth inhibition call is “inactive”.

**Q.** With `C[C@H]1CCCCO[C@@H](CN(C)C(=O)Nc2ccccc2)[C@@H](C)CN([C@@H](C)CO)C(=O)c2cc(NC(=O)c3ccccc3)ccc2O1` as the molecule, how does the growth inhibition call read?
**A.** Its growth inhibition call is “inactive”.

**Q.** With `CC(=O)OCC1=C(C(=O)[O-])N2C(=O)C(NC(=O)CSc3ccncc3)C2SC1.[Na+]` (stereo not given) as the molecule, how does the growth inhibition call read?
**A.** The growth inhibition call was “active”.

**Q.** `CN1CCN(C(=O)C[C@H]2CC[C@H]3[C@@H](COc4ccc(NC(=O)c5cscn5)cc4C(=O)N3C)O2)CC1` was tested. Which growth inhibition call did it give?
**A.** Its growth inhibition call is “inactive”.

**Q.** For `CCOC(=O)CNC(=O)c1cc(C)on1`, which growth inhibition call is on record?
**A.** Its growth inhibition call is “inactive”.

**Q.** For `CC(C)(C)C1CCC(OC[C@@H](O)CN2CCC(CN3C(=O)c4cccc5cccc(c45)C3=O)CC2)CC1` (stereo not given in full), which growth inhibition call is on record?
**A.** The growth inhibition call was “active”.

**Q.** `C[C@H](CO)N1C[C@H](C)[C@H](CN(C)C)Oc2ccc(NS(C)(=O)=O)cc2CC1=O` was tested. Which growth inhibition call did it give?
**A.** The growth inhibition call was “inactive”.

**Q.** `CCOC(=O)c1cc2c(c(-c3ccccc3)n1)[C@@H](CCO[Si](C)(C)C(C)(C)C)N(S(=O)(=O)C(C)(C)C)C2` was tested. Which growth inhibition call did it give?
**A.** Its growth inhibition call is “inactive”.

**Q.** Which growth inhibition call does the source give for `COc1ccc(NC(=O)Nc2ccc3c(c2)C(=O)N([C@@H](C)CO)C[C@@H](C)[C@@H](CN(C)C(=O)CCC(F)(F)F)OCCCC[C@@H](C)O3)cc1` here?
**A.** Its growth inhibition call is “inactive”.

**Q.** For `CO[C@@H]1CN(C)C(=O)c2cc(NC(=O)CC(F)(F)F)ccc2OC[C@H](C)N(C(=O)C2CCOCC2)C[C@@H]1C`, which growth inhibition call is on record?
**A.** The growth inhibition call was “inactive”.

**Q.** For `COCC#Cc1ccc([C@H]2[C@H]3CN(C(=O)c4ccncc4)CC(=O)N3[C@H]2CO)cc1`, which growth inhibition call is on record?
**A.** The growth inhibition call was “inactive”.

**Q.** For `C[C@@H]1CN([C@@H](C)CO)C(=O)CCCn2nncc2CO[C@H]1CN(C)C(=O)Nc1ccc(C(F)(F)F)cc1`, which growth inhibition call is on record?
**A.** The growth inhibition call was “inactive”.

**Q.** `COc1ccc(CCN2C(=O)[C@@]3(Cc4ccccc42)c2ccccc2C(=O)N(C2CCCCC2)[C@H]3c2ccc(CO)cc2)cc1` was tested. Which growth inhibition call did it give?
**A.** The growth inhibition call was “inactive”.

**Q.** How did the growth inhibition call turn out when `C=CC1=C(C(=O)O)N2C(=O)[C@@H](NC(=O)/C(=N\O)c3csc(N)n3)[C@H]2SC1` was run?
**A.** The growth inhibition call was “active”.

**Q.** Which growth inhibition call does the source give for `C[C@H]1CN([C@@H](C)CO)C(=O)c2cccc(NC(=O)Nc3ccc4c(c3)OCO4)c2O[C@@H]1CN(C)C(=O)Nc1ccc(C(F)(F)F)cc1` here?
**A.** Its growth inhibition call is “inactive”.

**Q.** With `CCC[C@@H]1C[C@@H](C(=O)N[C@H]([C@H]2O[C@H](SC)[C@H](O)[C@@H](O)[C@H]2O)[C@H](C)O)N(C)C1` as the molecule, how does the growth inhibition call read?
**A.** Its growth inhibition call is “active”.

**Q.** How did the growth inhibition call turn out when `CCCC#Cc1cnc2c(c1)C(=O)N([C@@H](C)CO)C[C@H](C)[C@@H](CN(C)C(=O)c1ccc3c(c1)OCO3)O2` was run?
**A.** The growth inhibition call was “inactive”.

**Q.** How did the growth inhibition call turn out when `NC(=O)N/N=C/c1ccc([N+](=O)[O-])o1` was run?
**A.** The growth inhibition call was “active”.

**Q.** With `Cc1cncc2cccc(S(=O)(=O)N[C@H]3CN[C@@H](COC(=O)NCCOCCOCCN)C3)c12` as the molecule, how does the growth inhibition call read?
**A.** Its growth inhibition call is “inactive”.

**Q.** For `C[C@@H]1CN([C@H](C)CO)C(=O)c2cc(NC(=O)c3ccncc3)ccc2O[C@@H]1CN(C)Cc1ccncc1`, which growth inhibition call is on record?
**A.** Its growth inhibition call is “inactive”.

**Q.** `COc1ccc(CN(C)C[C@H]2OCCCC[C@H](C)Oc3ccc(NS(=O)(=O)c4c(C)noc4C)cc3C(=O)N([C@@H](C)CO)C[C@@H]2C)cc1` was tested. Which growth inhibition call did it give?
**A.** The growth inhibition call was “inactive”.

**Q.** Which growth inhibition call does the source give for `C[C@@H]1CN([C@@H](C)CO)C(=O)c2cc(NS(=O)(=O)c3ccccc3)ccc2O[C@@H](C)CCCCO[C@H]1CN(C)S(=O)(=O)c1cn(C)cn1` here?
**A.** Its growth inhibition call is “inactive”.

**Q.** Which growth inhibition call does the source give for `C[C@H]1[C@H](NC(=O)/C(=N\OC(C)(C)C(=O)O)c2csc(N)n2)C(=O)N1S(=O)(=O)O` here?
**A.** Its growth inhibition call is “inactive”.

**Q.** Which growth inhibition call does the source give for `C[C@@H]1CCCCO[C@@H](CN(C)C(=O)c2ccccc2)[C@@H](C)CN([C@@H](C)CO)C(=O)c2cc(NC(=O)Nc3ccc(C(F)(F)F)cc3)ccc2O1` here?
**A.** The growth inhibition call was “inactive”.

**Q.** Which growth inhibition call does the source give for `COc1cc(Cc2cc3c(c(CCc4ccccc4)n2)[Si](C(C)C)(C(C)C)O[C@H]3c2ccccc2)cc(OC)c1OC` here?
**A.** Its growth inhibition call is “active”.
